Structures can show the parent of a compound that is named as a salt.
Legend:
Test in all cases: growth AUC normalised to DMSO control (median) (fraction of control); higher = less growth inhibition, active = hit call of the paper
Conditions in all cases: 20 µM;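 active = normalised median growth AUC below 0.1 of DMSO control; inactive = AUC 0.1 or higher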
P. vulgatus RND KO = system: P. vulgatus RND KO
Method in brief: (§1)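 Strains were passaged twice overnight without oxygen, then grown in mGAM in 96-well plates with each approved-drug library compound at 20 μM and 1% DMSO, starting at OD578 0.01. OD578 was read hourly for 24 h inside an anaerobic incubator. Curves were truncated at entry into stationary phase, and the trapezoidal-rule area under the curve was normalised to same-plate vehicle wells. The value is the median across three biological replicates.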

P. vulgatus WT = system: P. vulgatus WT
Method in brief: as §1

[1] = system: S. enterica typhimurium WT
Method in brief: as §1

[2] = system: S. enterica typhimurium tolC KO
Method in brief: as §1

Measured: growth AUC normalised to DMSO control
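Also: active when median AUC fell below 0.1.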

COC(=O)[C@H](c1ccccc1Cl)N1CCc2sccc2C1 [Clopidogrel]
inactive: P. vulgatus RND KO 0.999 | P. vulgatus WT 0.996 | [1] 1 | [2] 0.914

CC(C)(C)NCC(O)CSc1nc(-c2ccc(C(N)=O)s2)cs1 (configuration not stated) [Arotinolol hydrochloride]
inactive: P. vulgatus RND KO 1.02 | P. vulgatus WT 1 | [1] 0.996 | [2] 1.01

Nc1cccc2c1C(=O)N(C1CCC(=O)NC1=O)C2=O (configuration not stated) [Pomalidomide]
inactive: P. vulgatus RND KO 1.06 | P. vulgatus WT 1.09 | [1] 1.02 | [2] 0.983

CC[C@@H]([C@H](C)O)n1ncn(-c2ccc(N3CCN(c4ccc(OC[C@@H]5CO[C@@](Cn6cncn6)(c6ccc(F)cc6F)C5)cc4)CC3)cc2)c1=O [Posaconazole hydrate]
inactive: P. vulgatus RND KO 0.87 | P. vulgatus WT 0.875 | [1] 1.01 | [2] 0.979

O=C1[C@@H]2[C@H]3CC[C@H](C3)[C@@H]2C(=O)N1CCCCN1CCN(c2ncccn2)CC1 [Tandospirone]
inactive: P. vulgatus RND KO 1.07 | P. vulgatus WT 1.05 | [1] 1.01 | [2] 0.996

CCCC(=O)OCOC(=O)C1=C(C)NC(C)=C(C(=O)OC)C1c1cccc(Cl)c1Cl (configuration not stated) [Clevidipine]
inactive: P. vulgatus RND KO 0.986 | P. vulgatus WT 0.992 | [1] 0.98 | [2] 1

C/C(O)=C(\C#N)C(=O)Nc1ccc(C(F)(F)F)cc1 [Teriflunomide]
inactive: P. vulgatus RND KO 0.969 | P. vulgatus WT 0.982 | [1] 1 | [2] 0.88

O=c1[nH]c(=O)n(C2CCCO2)cc1F (configuration not stated) [Tegafur]
inactive: P. vulgatus RND KO 1 | P. vulgatus WT 1.01 | [1] 1 | [2] 0.999

COc1cc(NS(=O)(=O)c2ccc(N)cc2)ncn1 [Sulfamonomethoxine]
inactive: P. vulgatus RND KO 1.02 | P. vulgatus WT 0.976 | [1] 0.955 | [2] 0.974

N[C@@H](Cc1c[nH]c2ccccc12)C(=O)O [L-Tryptophan]
inactive: P. vulgatus RND KO 1 | P. vulgatus WT 1.03 | [1] 0.994 | [2] 0.989

Cc1cc2nc3c(=O)[nH]c(=O)nc-3n(C[C@H](O)[C@H](O)[C@H](O)CO)c2cc1C [Riboflavine]
inactive: P. vulgatus RND KO 1.11 | P. vulgatus WT 1.07 | [1] 1 | [2] 0.991

CCOC(=O)C1=C[C@@H](OC(CC)CC)[C@H](NC(C)=O)[C@@H](N)C1 [Oseltamivir phosphate]
inactive: P. vulgatus RND KO 1.08 | P. vulgatus WT 1.05 | [1] 0.996 | [2] 0.984

O=C(O)c1cc(=O)[nH]c(=O)[nH]1 [Orotic acid]
inactive: P. vulgatus RND KO 0.976 | P. vulgatus WT 0.993 | [1] 1 | [2] 1.01

CC(=O)c1cc2cccc(OCC(O)CNC(C)C)c2o1 (configuration not stated) [Befunolol]
inactive: P. vulgatus RND KO 1.03 | P. vulgatus WT 1.06 | [1] 1 | [2] 1

CC(C)(CO)[C@@H](O)C(=O)NCCC(=O)NCCSSCCNC(=O)CCNC(=O)[C@H](O)C(C)(C)CO [D-Pantethine]
inactive: P. vulgatus RND KO 1.01 | P. vulgatus WT 1.01 | [1] 1 | [2] 1

N[C@@H]1CCCCN(c2c(F)cc3c(=O)c(C(=O)O)cn(C4CC4)c3c2Cl)C1 [Besifloxacin hydrochloride]
active: P. vulgatus RND KO 0.0164 | P. vulgatus WT 0.0175 | [1] 0.00618 | [2] 0.00833

Oc1c(Br)cc(Br)c2cccnc12 [Broxyquinoline]
inactive: P. vulgatus RND KO 0.294 | [1] 0.986 | [2] 0.561
active: P. vulgatus WT 0.0591

O=P(O)(O)C(O)(Cn1ccnc1)P(=O)(O)O [Zoledronic acid hydrate]
inactive: P. vulgatus RND KO 0.972 | P. vulgatus WT 0.988 | [1] 1.01 | [2] 0.994
